Structures can show the parent of a compound that is named as a salt.
Legend:
Settings in all cases: incubation time: 27 h, anaerobic, 37 °C;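 for the amine columns active = adjusted P below 0.05 in both replicates with a change the same way and a mean fold change under 0.8 or over 1.25; inactive = the rest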
[1] = tested on: Clostridium sporogenes DSM 1664; assay: growth (OD595) fold change vs plate DMSO controls (fold change (ratio)); higher = more growth
How it was run: (§1)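 Each value is the mean of 2 biological replicates, and fold changes above 1.5 were set to NA. The underlying readings were taken at 595 nm from shaken anaerobic mGAM cultures in 96-well plates after 27 h at 37 °C. They were blank-subtracted, corrected for compound background using 20 µM compound solutions in water, and converted to OD with a calibration factor of 5. Growth is the fold change relative to the median of the plate DMSO controls.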

Escherichia coli IAI1 [2] = assay: as above
How it was run: as §1

[3] = tested on: Klebsiella aerogenes DSM 30053; assay: as above
How it was run: as §1

[4] = tested on: Ruminococcus gnavus DSM 108212; assay: as above
How it was run: as §1

[5] = tested on: Klebsiella aerogenes DSM 30053; assay: fold change of Histamine concentration vs plate DMSO controls (fold change (ratio)); higher = more amine produced, active = hit call of the paper (significant change in both replicates, either direction)
How it was run: (§2)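 Amine values are fold changes relative to DMSO-only wells on the same plate. They derive from 27 h, 37 °C anaerobic mGAM cultures of four gut bacterial strains in 80 µL wells, dosed at 20 µM final, or 50 µM final for sweeteners. Extraction of the whole culture, LC–triple-quadrupole MS in dynamic MRM mode, external calibration curves and within-batch drift correction were used, with 2 biological replicates averaged.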

[6] = tested on: Clostridium sporogenes DSM 1664; assay: fold change of Tryptamine concentration vs plate DMSO controls (fold change (ratio)); higher = more amine produced, active = hit call of the paper (significant change in both replicates, either direction)
How it was run: as §2

[7] = tested on: Ruminococcus gnavus DSM 108212; assay: as above
How it was run: as §2

Escherichia coli IAI1 [8] = assay: fold change of Putrescine concentration vs plate DMSO controls (fold change (ratio)); higher = more amine produced, active = hit call of the paper (significant change in both replicates, either direction)
How it was run: as §2

[9] = tested on: Klebsiella aerogenes DSM 30053; assay: as above
How it was run: as §2

Escherichia coli IAI1 [10] = assay: fold change of Cadaverine concentration vs plate DMSO controls (fold change (ratio)); higher = more amine produced, active = hit call of the paper (significant change in both replicates, either direction)
How it was run: as §2

[11] = tested on: Klebsiella aerogenes DSM 30053; assay: as above
How it was run: as §2

[12] = tested on: Ruminococcus gnavus DSM 108212; assay: fold change of 2-Phenylethylamine concentration vs plate DMSO controls (fold change (ratio)); higher = more amine produced, active = hit call of the paper (significant change in both replicates, either direction)
How it was run: as §2

| Compound | growth [1] | growth (Escherichia coli IAI1 [2]) | growth [3] | growth [4] | fold change of Histamine concentration [5] | fold change of Tryptamine concentration [6] | fold change of Tryptamine concentration [7] | fold change of Putrescine concentration (Escherichia coli IAI1 [8]) | fold change of Putrescine concentration [9] | fold change of Cadaverine concentration (Escherichia coli IAI1 [10]) | fold change of Cadaverine concentration [11] | fold change of 2-Phenylethylamine concentration [12] |
| --- | --- | --- | --- | --- | --- | --- | --- | --- | --- | --- | --- | --- |
| CNNCc1ccc(C(=O)NC(C)C)cc1 [Procarbazine hydrochloride] (20 µM) | 1.03 | 1.07 | 1.02 | 1.27 | 1.05 (inactive) | 1.02 (inactive) | 1.03 (inactive) | 1.02 (inactive) | 0.983 (inactive) | 0.984 (inactive) | 1 (inactive) | 1.06 (inactive) |
| CCN(CC)CCNC(=O)c1cc(S(C)(=O)=O)ccc1OC [Tiapride hydrochloride] (20 µM) | 0.729 | 0.484 | 0.715 | 0.09 | 0.997 (inactive) | 0.999 (inactive) | 1 (inactive) | 1.01 (inactive) | 0.992 (inactive) | 1.03 (inactive) | 1 (inactive) | 0.956 (inactive) |
| CN1CCCC(n2nc(Cc3ccc(Cl)cc3)c3ccccc3c2=O)CC1 (stereo not given) [Azelastine hydrochloride] (20 µM) | 1.05 | 1.05 | 0.95 | 0.57 | 1.13 (inactive) | 0.963 (inactive) | 0.943 (inactive) | 1.03 (inactive) | 1.03 (inactive) | 1.01 (inactive) | 0.976 (inactive) | 0.937 (inactive) |
| CC(C)NCC(O)COc1ccc(COCCOC(C)C)cc1 (stereo not given) [Bisoprolol hemifumarate] (20 µM) | 1.1 | 0.975 | 0.97 | 0.79 | 0.965 (inactive) | 1.2 (inactive) | 1.09 (inactive) | 1 (inactive) | 0.846 (inactive) | 0.99 (inactive) | 1.13 (inactive) | 1.09 (inactive) |
| CCCCc1nc(Cl)c(CO)n1Cc1ccc(-c2ccccc2-c2nnn[nH]2)cc1 [Losartan] (20 µM) | 1.01 | 0.991 | 1.01 | 0.99 | 1.07 (inactive) | 0.975 (inactive) | 1.05 (inactive) | 1.01 (inactive) | 1.04 (inactive) | 0.99 (inactive) | 1 (inactive) | 1.06 (inactive) |
| CCCCc1ccc2[nH]c(NC(=O)OC)nc2c1 [Parbendazole] (20 µM) | 1.04 | 1.04 | 1.02 | 1.25 | 1.11 (inactive) | 0.953 (inactive) | 0.998 (inactive) | 0.98 (inactive) | 1.07 (inactive) | 0.981 (inactive) | 1.03 (inactive) | 1.02 (inactive) |
| O=C(O)Cc1cc(I)c(Oc2ccc(O)c(I)c2)c(I)c1 [Tiratricol] (20 µM) | 0.903 | 1.07 | 1.04 | 0.808 | 1.04 (inactive) | 0.592 (active) | 0.827 (inactive) | 1.05 (inactive) | 1.01 (inactive) | 1.03 (inactive) | 1.01 (inactive) | 0.884 (inactive) |
| Cc1cc(-c2ccccc2)nnc1NCCN1CCOCC1 [Minaprine dihydrochloride] (20 µM) | 1.21 | 0.985 | 0.972 | 1.16 | 0.939 (inactive) | 1.01 (inactive) | 0.991 (inactive) | 0.963 (inactive) | 0.998 (inactive) | 1.01 (inactive) | 1 (inactive) | 0.955 (inactive) |
| CCCOc1ccc(C(=O)OCCN(CC)CC)cc1N [Proparacaine hydrochloride] (20 µM) | 1.19 | 1.08 | 1.14 | 1.03 | 0.892 (inactive) | 1.09 (inactive) | 1.08 (inactive) | 1.13 (inactive) | 0.98 (inactive) | 0.971 (inactive) | 1.04 (inactive) | 1.14 (inactive) |
| CCC1NC(=O)c2cc(S(N)(=O)=O)c(Cl)cc2N1 (stereo not given) [Quinethazone] (20 µM) | 0.978 | 0.894 | 0.838 | 0.755 | 1.02 (inactive) | 1.27 (inactive) | 1.1 (inactive) | 0.956 (inactive) | 0.92 (inactive) | 1.01 (inactive) | 1.19 (inactive) | 1.24 (inactive) |
| CCn1cc(C(=O)O)c(=O)c2cc(F)c(N3CCNCC3)nc21 [Enoxacin] (20 µM) | 0.0582 | 0.0418 | 0.246 | 1.01 | 0.228 (active) | 0.0679 (active) | 0.892 (inactive) | 0.878 (inactive) | 1.19 (inactive) | 0.269 (active) | 0.961 (inactive) | 0.905 (inactive) |
| O=C(O)Cc1csc(-c2ccc(Cl)cc2)n1 [Fenclozic acid] (20 µM) | 1.01 | 0.949 | 0.979 | 1.1 | 1.05 (inactive) | 1 (inactive) | 1.05 (inactive) | 1.01 (inactive) | 0.985 (inactive) | 0.986 (inactive) | 0.977 (inactive) | 1.1 (inactive) |
| OC(Cn1cncn1)(Cn1cncn1)c1ccc(F)cc1F [Fluconazole] (20 µM) | 0.908 | 0.984 | 1.01 | 1.04 | 0.956 (inactive) | 1.05 (inactive) | 1.01 (inactive) | 0.989 (inactive) | 1.01 (inactive) | 1.01 (inactive) | 1.02 (inactive) | 0.959 (inactive) |
| Cc1ccc2c(Cl)cc(Cl)c(O)c2n1 [Chlorquinaldol] (20 µM) | 0.726 | 0.915 | 0.929 | 0.448 | 1.12 (inactive) | 0.518 (active) | 0.33 (active) | 1.17 (inactive) | 1.03 (inactive) | 1.32 (inactive) | 0.978 (inactive) | 0.332 (inactive) |
| COc1ccc2c(c1)c(CC(=O)O)c(C)n2C(=O)c1ccc(Cl)cc1 [Indomethacin] (20 µM) | 0.988 | 1 | 1.02 | 1.04 | 0.997 (inactive) | 0.988 (inactive) | 0.981 (inactive) | 1.01 (inactive) | 1.01 (inactive) | 1 (inactive) | 0.989 (inactive) | 0.979 (inactive) |
| C#C[C@]1(O)CC[C@H]2[C@@H]3CCC4=CC(=O)CC[C@@H]4[C@H]3CC[C@@]21C [Norethindrone] (20 µM) | 1.09 | 0.973 | 1 | 1.22 | 1.11 (inactive) | 1.01 (inactive) | 1.03 (inactive) | 0.962 (inactive) | 1.03 (inactive) | 0.98 (inactive) | 0.989 (inactive) | 1.04 (inactive) |
| COc1ccc(CC2c3cc(OC)c(OC)cc3CC[N+]2(C)CCC(=O)OCCCCCOC(=O)CC[N+]2(C)CCc3cc(OC)c(OC)cc3C2Cc2ccc(OC)c(OC)c2)cc1OC (stereo not given) [Atracurium besylate] (20 µM) | 0.945 | 1.13 | 0.964 | 1.13 | 1.01 (inactive) | 1.15 (inactive) | 1.1 (inactive) | 1.09 (inactive) | 0.953 (inactive) | 1 (inactive) | 1.03 (inactive) | 1.05 (inactive) |
| CN1CC(O)c2cc(N=NC(N)=O)c(O)cc21 (stereo not given) [Carbazochrome] (20 µM) | 0.927 | 1.01 | 0.984 | 0.959 | 1.07 (inactive) | 1.1 (inactive) | 1.15 (inactive) | 1.05 (inactive) | 1.01 (inactive) | 0.914 (inactive) | 1.07 (inactive) | 1.34 (inactive) |
| CC1(C)S[C@@H]2[C@H](NC(=O)C(C(=O)O)c3ccccc3)C(=O)N2[C@H]1C(=O)O (stereo not given in full) [Carbenicillin disodium salt] (20 µM) | 0 | 1.19 | 1.05 | 0.00334 | 1.02 (inactive) | 0.0162 (active) | 0.0824 (active) | 0.927 (inactive) | 0.986 (inactive) | 1.79 (active) | 1.05 (inactive) | 0.0579 (active) |
| CC1(C)S[C@@H]2[C@H](NC(=O)C3(N)CCCCC3)C(=O)N2[C@H]1C(=O)O [Cyclacillin] (20 µM) | 0 | 1 | 1.02 | 0.0834 | 0.87 (inactive) | 0.0132 (active) | 0.0795 (active) | 0.887 (inactive) | 0.993 (inactive) | 1.36 (active) | 1 (inactive) | 0.0578 (active) |
| NCc1ccccc1CC(=O)N[C@@H]1C(=O)N2C(C(=O)O)=C(CSc3nnnn3CC(=O)O)CS[C@H]12 [Ceforanide] (20 µM) | 0 | 1.11 | 1.08 | 0.307 | 0.726 (inactive) | 0.0212 (active) | 0.0541 (active) | 1.91 (active) | 1.09 (inactive) | 1.95 (active) | 1.07 (inactive) | 0.0519 (active) |
| O=C1[C@@H]2[C@H]3CC[C@H](C3)[C@@H]2C(=O)N1CCCCN1CCN(c2ncccn2)CC1 [Tandospirone] (20 µM) | 0.973 | 1.04 | 1.03 | 1.06 | 0.981 (inactive) | 0.992 (inactive) | 1.01 (inactive) | 0.989 (inactive) | 0.995 (inactive) | 1 (inactive) | 0.997 (inactive) | 1.06 (inactive) |
| [S] (20 µM) | 1.07 | 0.919 | 0.964 | 0.976 | 0.924 (inactive) | 0.999 (inactive) | 1.01 (inactive) | 1.02 (inactive) | 0.962 (inactive) | 0.951 (inactive) | 1 (inactive) | 1.02 (inactive) |
| CO[C@@]1(NC(=O)C(C(=O)O)c2ccc(O)cc2)C(=O)N2C(C(=O)O)=C(CSc3nnnn3C)CO[C@@H]21 (stereo not given in full) [Moxalactam disodium salt] (20 µM) | 0 | 0.0889 | 1.02 | 0.0817 | 0.893 (inactive) | 0.0273 (active) | 0.06 (active) | 1.5 (inactive) | 1.02 (inactive) | 2 (active) | 1.02 (inactive) | 0.0586 (active) |
| C=C1C[C@@]23CC[C@H]4[C@@](C)(CCC[C@@]4(C)C(=O)O[C@@H]4O[C@H](CO)[C@@H](O)[C@H](O)[C@H]4O)[C@@H]2CC[C@]1(O[C@@H]1O[C@H](CO)[C@@H](O)[C@H](O)[C@H]1O)C3 [Rubusoside] (50 µM) | 1.1 | 1 | 0.969 | 1.01 | 1.01 (inactive) | 1 (inactive) | 0.989 (inactive) | 1.05 (inactive) | 1.01 (inactive) | 1.02 (inactive) | 0.991 (inactive) | 0.981 (inactive) |

Source: the supplement of paper PMC12494721
